Data published in PubChem BioAssay (EPA / NIEHS).
The source made the active and inactive calls. Rule for the calls: active = hit-call score of the fitted dose curve at least 0.9, where 1 is the maximum; inactive = score below 0.9.

Experiments:
Details in all cases: mRNA level, 48 h; actives raise or lower the signal
[1] = read-out: Nuclear factor NF-kappa-B p105 subunit (Homo sapiens) (UniProt P19838); assay: LTEA_HepaRG_NFKB1: Life Technologies and Expression Analysis (LTEA) Assay for Nuclear Factor Kappa B Subunit 1 (NFKB1) using HepaRG (AID 2283521)
In short: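 HepaRG, 48 h exposure; 8-pt half-log series from 100 uM in 0.5% DMSO; duplicates. Readout: NFKB1 mRNA by qRT-PCR (Fluidigm arrays), housekeeping-normalized. Gain/loss fit vs DMSO baseline.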

[2] = read-out: Protein phosphatase 2A (PPP2R4), PTPA (gene 5524); assay: LTEA_HepaRG_PPP2R4: Life Technologies and Expression Analysis (LTEA) Assay for Protein phosphatase 2A (PPP2R4) using HepaRG (AID 2283522)
In short: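 Differentiated HepaRG cells in serum-free induction medium were exposed in duplicate for 48 h to eight concentrations, top 100 uM with half-log dilutions, in 0.5% DMSO. PPP2R4 mRNA was quantified by TaqMan qRT-PCR, normalized to ACTB, GAPDH and POLR2A.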

[3] = read-out: Phosphatase and tensin (PTEN), PTEN (gene 5728); assay: LTEA_HepaRG_PTEN: Life Technologies and Expression Analysis (LTEA) Assay for Phosphatase and tensin (PTEN) using HepaRG (AID 2283523)
In short: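 Differentiated human HepaRG cells, plated 48 h then switched to serum-free induction medium, were exposed in duplicate for 48 h to eight half-log concentrations up to 100 uM in 0.5% DMSO. PTEN mRNA measured by TaqMan qRT-PCR, normalized to ACTB/GAPDH/POLR2A, bidirectional fit versus DMSO.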

[4] = read-out: solute carrier (SLC22A1), SLC22A1 (gene 6580); assay: LTEA_HepaRG_SLC22A1: Life Technologies and Expression Analysis (LTEA) Assay for solute carrier (SLC22A1) using HepaRG (AID 2283524)
In short: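 Human HepaRG cells were plated 48 h, switched to serum-free induction medium, then exposed in duplicate for 48 h to 8-point half-log series from 100 uM in 0.5% DMSO. SLC22A1 mRNA measured by qRT-PCR, normalized to ACTB/GAPDH/POLR2A, fitted bidirectionally versus DMSO.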

[5] = read-out: Pyruvate Dehydrogenase Kinase 4 (PDK4), PDK4 (gene 5166); assay: LTEA_HepaRG_PDK4: Life Technologies and Expression Analysis (LTEA) Assay for Pyruvate Dehydrogenase Kinase 4 (PDK4) using HepaRG (AID 2283525)
In short: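 Differentiated human HepaRG cells, pre-cultured 48 h, were exposed in duplicate for 48 h in serum-free induction medium to eight half-log concentrations up to 100 uM in 0.5% DMSO. PDK4 mRNA was quantified by qRT-PCR, normalized to ACTB, GAPDH and POLR2A, bidirectional fitting versus DMSO.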

[6] = read-out: NAD(P)H dehydrogenase [quinone] 1 (NQO1), NQO1 (gene 1728); assay: LTEA_HepaRG_NQO1: Life Technologies and Expression Analysis (LTEA) Assay for NAD(P)H dehydrogenase [quinone] 1 (NQO1) using HepaRG (AID 2283526)
In short: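 Differentiated HepaRG cells, plated 48 h and then switched to serum-free induction medium, were exposed in duplicate for 48 h to 8-point half-log concentrations up to 100 uM in 0.5% DMSO. mRNA measured by qRT-PCR, normalized to ACTB, GAPDH, POLR2A; bidirectional fit versus DMSO.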

[7] = read-out: Nuclear factor erythroid 2-related factor 2 (Homo sapiens) (UniProt Q16236); assay: LTEA_HepaRG_NFE2L2: Life Technologies and Expression Analysis (LTEA) Assay for Nuclear factor erythroid 2-related factor 2 (NFE2L2) Transcription Factor using HepaRG (AID 2283527)
In short: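 Differentiated human HepaRG cells in serum-free induction medium were exposed for 48 h to eight concentrations (top 100 uM, half-log dilutions, 0.5% DMSO), in duplicate. NFE2L2 mRNA was quantified by TaqMan qRT-PCR, normalized to ACTB, GAPDH and POLR2A, with bidirectional fitting versus DMSO.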

[8] = read-out: succinate dehydrogenase complex iron sulfur subunit B (SDHB), SDHB (gene 6390); assay: LTEA_HepaRG_SDHB: Life Technologies and Expression Analysis (LTEA) Assay for succinate dehydrogenase complex iron sulfur subunit B (SDHB) using HepaRG (AID 2283528)
In short: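 Readout is SDHB transcript level by qRT-PCR, normalised to three housekeeping genes and fitted bidirectionally against 0.5% DMSO vehicle. Human HepaRG cells were treated for 48 h at up to 100 uM.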

[9] = read-out: Signal transducer and activator of transcription 3 (Homo sapiens) (UniProt P40763); assay: LTEA_HepaRG_STAT3: Life Technologies and Expression Analysis (LTEA) Assay for Signal transducer and activator of transcription (STAT3) using HepaRG (AID 2283529)
In short: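 Differentiated human HepaRG cells in serum-free induction medium were exposed in duplicate for 48 h to eight half-log concentrations up to 100 uM in 0.5% DMSO. STAT3 mRNA was quantified by TaqMan qRT-PCR, normalized to ACTB, GAPDH and POLR2A, and fitted bidirectionally against DMSO.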

[10] = read-out: solute carrier (SLCO1B1), SLCO1B1 (gene 10599); assay: LTEA_HepaRG_SLCO1B1: Life Technologies and Expression Analysis (LTEA) Assay for solute carrier (SLCO1B1) using HepaRG (AID 2283530)
In short: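 HepaRG, serum-free induction medium, 48 h dosing, 8-pt half-log from 100 uM, 0.5% DMSO vehicle, duplicates. Readout: SLCO1B1 mRNA, qRT-PCR, ACTB/GAPDH/POLR2A normalization; up or down fit vs DMSO.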

Measured: AC50

Chain of Nuclear factor NF-kappa-B p105 subunit (Homo sapiens) (P19838 whole entry, looked up): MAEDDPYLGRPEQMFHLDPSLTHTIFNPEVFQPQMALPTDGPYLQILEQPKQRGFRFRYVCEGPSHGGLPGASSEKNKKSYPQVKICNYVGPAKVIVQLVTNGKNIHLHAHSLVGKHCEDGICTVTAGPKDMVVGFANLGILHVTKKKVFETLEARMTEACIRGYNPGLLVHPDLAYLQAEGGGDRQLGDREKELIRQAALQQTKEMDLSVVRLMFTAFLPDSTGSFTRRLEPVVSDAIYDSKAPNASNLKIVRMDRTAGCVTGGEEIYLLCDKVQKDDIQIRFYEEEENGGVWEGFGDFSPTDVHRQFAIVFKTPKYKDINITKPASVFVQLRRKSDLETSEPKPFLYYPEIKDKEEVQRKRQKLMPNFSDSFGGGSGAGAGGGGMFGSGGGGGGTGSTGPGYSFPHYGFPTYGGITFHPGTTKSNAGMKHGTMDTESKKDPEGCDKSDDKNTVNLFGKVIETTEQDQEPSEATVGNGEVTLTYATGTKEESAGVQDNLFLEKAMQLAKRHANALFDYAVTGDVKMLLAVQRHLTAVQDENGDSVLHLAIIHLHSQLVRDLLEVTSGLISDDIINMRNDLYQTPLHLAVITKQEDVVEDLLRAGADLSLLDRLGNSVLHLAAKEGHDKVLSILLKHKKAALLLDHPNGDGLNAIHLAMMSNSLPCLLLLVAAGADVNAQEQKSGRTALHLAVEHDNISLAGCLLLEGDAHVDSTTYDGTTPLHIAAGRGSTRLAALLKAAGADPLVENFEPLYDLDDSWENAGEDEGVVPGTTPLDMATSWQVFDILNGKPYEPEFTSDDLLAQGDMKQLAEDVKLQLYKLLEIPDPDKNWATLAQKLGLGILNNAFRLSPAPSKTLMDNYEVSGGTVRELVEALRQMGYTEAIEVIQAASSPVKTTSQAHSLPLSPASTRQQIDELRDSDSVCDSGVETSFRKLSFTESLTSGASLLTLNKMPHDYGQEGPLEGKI
Chain of Signal transducer and activator of transcription 3 (Homo sapiens) (P40763 whole entry, looked up): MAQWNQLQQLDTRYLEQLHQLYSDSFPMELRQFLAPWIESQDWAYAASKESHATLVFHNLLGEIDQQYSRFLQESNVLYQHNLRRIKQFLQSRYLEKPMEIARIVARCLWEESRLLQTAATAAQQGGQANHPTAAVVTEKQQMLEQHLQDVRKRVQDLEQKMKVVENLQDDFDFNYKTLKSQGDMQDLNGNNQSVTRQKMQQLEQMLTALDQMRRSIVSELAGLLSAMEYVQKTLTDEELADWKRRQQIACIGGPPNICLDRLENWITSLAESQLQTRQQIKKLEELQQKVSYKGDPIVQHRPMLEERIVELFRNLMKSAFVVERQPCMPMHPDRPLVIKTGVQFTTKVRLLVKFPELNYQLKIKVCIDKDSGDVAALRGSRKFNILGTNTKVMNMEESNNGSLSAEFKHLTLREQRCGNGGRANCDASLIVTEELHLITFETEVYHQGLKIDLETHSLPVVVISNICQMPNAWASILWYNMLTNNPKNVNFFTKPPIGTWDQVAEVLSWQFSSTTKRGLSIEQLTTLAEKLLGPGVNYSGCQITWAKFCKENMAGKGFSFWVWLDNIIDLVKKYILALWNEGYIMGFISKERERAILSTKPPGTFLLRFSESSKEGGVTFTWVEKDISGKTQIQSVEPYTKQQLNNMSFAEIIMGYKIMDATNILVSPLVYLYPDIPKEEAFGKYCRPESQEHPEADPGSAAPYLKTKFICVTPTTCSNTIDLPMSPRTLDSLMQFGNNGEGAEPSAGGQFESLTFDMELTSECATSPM
Chain of Nuclear factor erythroid 2-related factor 2 (Homo sapiens) (Q16236 whole entry, looked up): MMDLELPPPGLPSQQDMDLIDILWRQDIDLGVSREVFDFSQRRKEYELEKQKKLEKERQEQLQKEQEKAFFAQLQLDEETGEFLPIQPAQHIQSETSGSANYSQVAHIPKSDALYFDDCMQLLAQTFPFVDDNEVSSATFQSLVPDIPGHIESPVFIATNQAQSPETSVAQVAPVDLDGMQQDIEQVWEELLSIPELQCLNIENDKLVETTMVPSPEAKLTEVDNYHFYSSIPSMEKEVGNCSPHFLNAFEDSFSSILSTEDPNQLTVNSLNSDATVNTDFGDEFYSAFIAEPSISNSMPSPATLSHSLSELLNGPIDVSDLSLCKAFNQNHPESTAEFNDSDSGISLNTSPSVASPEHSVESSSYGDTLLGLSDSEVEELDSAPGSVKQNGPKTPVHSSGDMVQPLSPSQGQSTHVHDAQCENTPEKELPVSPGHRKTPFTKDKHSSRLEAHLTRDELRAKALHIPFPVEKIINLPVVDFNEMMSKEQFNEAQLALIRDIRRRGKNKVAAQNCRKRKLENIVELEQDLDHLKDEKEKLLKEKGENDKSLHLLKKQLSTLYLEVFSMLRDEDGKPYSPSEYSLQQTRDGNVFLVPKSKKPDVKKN

CC(=O)N1CCN(c2ccc(OC[C@H]3CO[C@](Cn4ccnc4)(c4ccc(Cl)cc4Cl)O3)cc2)CC1
active: [2] 76.6 µM | [3] 78.8 µM | [4] 13.3 µM | [5] 11 µM | [7] 12 µM | [8] 30.8 µM | [9] 35 µM | [10] 22.8 µM
inactive: [1] | [6]

CC(C)(O)c1ccc(CNC(=O)c2cccnc2Oc2ccc3nonc3c2)cc1
inactive: all assays above

O=C=NCCCCCCN=C=O
inactive: all assays above

CCN(Cc1cccc(S(=O)(=O)O)c1)c1ccc(C(=C2C=CC(=[N+](CC)Cc3cccc(S(=O)(=O)O)c3)C=C2)c2ccccc2S(=O)(=O)[O-])cc1
inactive: all assays above

Cc1cc(F)ccc1-c1cc(N2CC[C@@H](O)[C@H]2CO)ncc1N(C)C(=O)C(C)(C)c1cc(C(F)(F)F)cc(C(F)(F)F)c1
active: [2] 21.5 µM | [3] 66.4 µM | [4] 20.7 µM | [6] 79.8 µM | [7] 11.5 µM | [8] 75.1 µM | [10] 12.9 µM
inactive: [1] | [5] | [9]

CCOC(=O)O[C@H](C)OC(=O)c1ccc2c(c1)cc(C(=O)NC1CCN(C(C)C)CC1)n2Cc1cc(-c2ccc(Cl)s2)on1
inactive: all assays above

c1ccc(C[n+]2cccc3ccccc32)cc1
active: [4] 25 µM | [5] 31 µM | [7] 13.6 µM | [9] 20.5 µM | [10] 31.1 µM
inactive: all other assays above

CCCCCCCCOC(=O)c1cc(O)c(O)c(O)c1
inactive: all assays above

C[C@]12CC[C@@H]3c4ccc(O)cc4CC[C@H]3[C@@H]1CCC2=O
active: [4] 33.3 µM
inactive: all other assays above

Cc1cccc2ccccc12
inactive: all assays above

O=C(OCCCCCCOC(=O)c1ccccc1)c1ccccc1
inactive: all assays above

O=c1c(-c2ccc(O)cc2)coc2cc(O)cc(O)c12
inactive: all assays above

COCC(C)OCC(C)OCC(C)O (stereo not given)
inactive: all assays above

Clc1ccccc1C(c1ccccc1)(c1ccccc1)n1ccnc1
active: [2] 92.2 µM | [3] 87.2 µM | [4] 23.1 µM | [5] 28.3 µM | [7] 14.5 µM | [8] 90.5 µM | [10] 23.7 µM
inactive: [1] | [6] | [9]

CC[C@H](NC(=O)c1cc(F)ccc1NS(=O)(=O)c1cccc2cccnc12)c1ccccc1
active: [4] 50.8 µM | [10] 77.6 µM
inactive: all other assays above

CC(C)(c1cc(Br)c(O)c(Br)c1)c1cc(Br)c(O)c(Br)c1
active: [3] 72.7 µM | [4] 53.4 µM | [5] 88.9 µM | [6] 86.6 µM
inactive: all other assays above

O=c1ccc2ccccc2o1
inactive: all assays above

O=CCCCC=O
inactive: all assays above

CC(C)(C)c1cc(/C=C2\SC(N)=NC2=O)cc(C(C)(C)C)c1O
active: [1] 93.6 µM | [2] 96.5 µM | [3] 18.4 µM | [4] 25.3 µM | [5] 12.4 µM | [6] 15.8 µM | [7] 22.7 µM | [10] 24.9 µM
inactive: [8] | [9]
